High-throughput results: PubChem, NMMLSC
Most compounds without a hit are left out; they make up all but 1.2% or so of the library.
RPL19A-GFP yeast = modulators of TOR pathway RPL19A-GFP in S. cerevisiae; S. cerevisiae RPL19A-GFP strain, flow cytometry, 3 h; stronger effect = lower value; percent response vs DMSO, % at 10 µM; actives 0.3% (n = 330,000);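 active means percent response vs DMSO below 50%; inconclusive means fewer than 70 events counted for the yeast strain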;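 further: median channel GFP fluorescence of the barcoded RPL19A-GFP strain; ratio of sample median GFP to plate DMSO average so 100% = DMSO; lower means less RPL19A-GFP as with rapamycin TOR inhibition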
MEP2-GFP yeast = alters MEP2-GFP fluorescence in TOR pathway yeast screen | S. cerevisiae MEP2-GFP strain, flow cytometry GFP, 3 h; 100% = DMSO control level | GFP response vs DMSO, % at 10 µM | actives 0.51% (n = 330,000);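 active means GFP response versus DMSO above a set limit, roughly screen mean plus 3 SD, cut at about 180% in these data; inconclusive means fewer than 70 cells counted for a yeast strain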;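 further: median GFP fluorescence of the barcode-gated MEP2-GFP cells per well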
AGP1-GFP MLPCN = yeast TOR pathway AGP1-GFP modulation; GFP response vs DMSO, % at 10 µM; actives 0.02% (n = 320,000); AID 2066; S. cerevisiae AGP1-GFP multiplex flow cytometry, 3 h; GFP as percent of DMSO wells;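 active means GFP response relative to DMSO above a set limit, near screen average plus 3 SD, cut at about 150% in these data; inconclusive means fewer than 70 cells counted for the yeast strain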;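 further: median GFP channel fluorescence of the gated AGP1 strain per well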
LAP4 TOR yeast = yeast TOR pathway LAP4-GFP modulation. S. cerevisiae LAP4-GFP multiplex, flow cytometry GFP, 3 h; median GFP as percent of DMSO wells. GFP response vs DMSO, % at 10 µM. actives 0.34% (n = 320,000);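 active means GFP response vs DMSO above a set limit, about the screen mean plus 3 SD, cut at about 150% in these data; inconclusive means under 70 cell events counted for the yeast strain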
CIT2-GFP yeast = yeast TOR pathway CIT2-GFP modulation; AID 2029; S. cerevisiae CIT2-GFP strain, flow cytometry, 3 h; 100 means same as DMSO wells; actives 0.065% (n = 320,000); GFP response vs DMSO, % at 10 µM;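 active means GFP response relative to DMSO above a set limit, near the screen mean plus 3 SD, cut at about 150% in these data; inconclusive means Fewer than 70 cells measured for a yeast strain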;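 further: ratio of well median GFP fluorescence to mean of DMSO wells on the plate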
Pemphigus Ab inh = human desmoglein-3 autoantibody binding inhibition; actives 0.48% (n = 310,000); AID 588358; binding (percent of control), % at 10 µM; P32926; DSG3-coupled beads, scFv-anti-DSG3-GFP binding, flow cytometry; stronger effect = lower value;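 active means binding more than 3 SD below its plate's average and above zero; inconclusive means below that plate limit but binding exactly zero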;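 further: hits lower antibody fragment binding to DSG3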
Target sequence (P32926 whole entry, looked up, the tested form may be a part): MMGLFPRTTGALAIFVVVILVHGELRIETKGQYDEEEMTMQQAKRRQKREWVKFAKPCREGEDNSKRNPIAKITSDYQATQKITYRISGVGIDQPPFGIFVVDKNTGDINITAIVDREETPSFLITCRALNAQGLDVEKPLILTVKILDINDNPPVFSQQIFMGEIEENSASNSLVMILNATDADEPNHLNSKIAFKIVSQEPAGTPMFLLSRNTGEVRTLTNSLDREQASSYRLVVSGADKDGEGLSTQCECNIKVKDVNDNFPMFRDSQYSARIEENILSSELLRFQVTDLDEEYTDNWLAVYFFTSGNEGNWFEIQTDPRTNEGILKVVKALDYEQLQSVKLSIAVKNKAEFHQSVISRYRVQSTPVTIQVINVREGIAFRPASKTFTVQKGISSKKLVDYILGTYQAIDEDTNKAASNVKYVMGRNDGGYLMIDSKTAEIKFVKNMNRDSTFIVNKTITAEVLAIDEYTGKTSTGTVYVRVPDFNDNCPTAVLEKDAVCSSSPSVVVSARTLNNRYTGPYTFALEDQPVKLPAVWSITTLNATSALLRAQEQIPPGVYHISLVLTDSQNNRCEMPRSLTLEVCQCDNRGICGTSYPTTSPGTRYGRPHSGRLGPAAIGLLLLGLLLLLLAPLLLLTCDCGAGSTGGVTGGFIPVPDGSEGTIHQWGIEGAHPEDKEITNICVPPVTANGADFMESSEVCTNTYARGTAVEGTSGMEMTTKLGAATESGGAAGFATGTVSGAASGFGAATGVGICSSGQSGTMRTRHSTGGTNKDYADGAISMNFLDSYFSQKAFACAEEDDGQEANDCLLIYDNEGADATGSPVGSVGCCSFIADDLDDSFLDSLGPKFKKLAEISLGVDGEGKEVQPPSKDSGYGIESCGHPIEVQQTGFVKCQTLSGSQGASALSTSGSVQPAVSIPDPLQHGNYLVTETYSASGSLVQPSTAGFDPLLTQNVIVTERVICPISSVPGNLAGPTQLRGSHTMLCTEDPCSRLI
Active calls of the source: *; u = inconclusive; x = no result given; [ ] = remark or other dose.

SMILES | RPL19A-GFP yeast | MEP2-GFP yeast | AGP1-GFP MLPCN | LAP4 TOR yeast | CIT2-GFP yeast | Pemphigus Ab inh
COc1ccc(CCC(=O)NCCOc2ccc(C)cc2)cc1 | 97.4 | 95.0 | 99.2 | 100.9 | 81.4 | 116.0
CCOc1cc(/C=N/NC(N)=O)ccc1OCC(=O)Nc1ccc(C)c(C)c1 | 96.9 | 99.6 | 105.7 | 105.9 | 98.9 | 101.1
Cc1ccc(C(=O)CCC(=O)N2CCN(C/C=C/c3ccccc3)CC2)cc1 | x | x | x | x | x | 101.4
O=C(CN1C(=O)/C(=C2/SC(=S)N(CCS(=O)(=O)O)C2=O)c2ccccc21)Nc1cccc(C(F)(F)F)c1 | 97.1 | 106.1 | 100.0 | 100.1 | 105.9 | 82.3*
CC1=CCC(C(=O)O)(C(=O)N/N=C/c2cccs2)C(c2ccc([N+](=O)[O-])cc2)C1 (configuration not stated) | 94.1 | 92.2 | 95.5 | 93.2 | 90.3 | 32.9*
Cc1cc(OC(C)C(=O)N2CCN(c3ccc(F)cc3)CC2)c2c(C)c(C)c(=O)oc2c1 (configuration not stated) | 103.8 | 114.8 | 91.6 | 108.3 | 112.9 | 101.9
COc1ccc(C2CC(c3ccccc3O)=NN2C(=O)c2ccccc2)cc1OC (configuration not stated) | 103.2 | 102.1 | 99.4 | 93.8 | 106.0 | 89.4
Cc1ccc(-c2nc(CSCC(=O)N3CCN(c4ccccn4)CC3)c(C)o2)cc1 | 98.8 | 103.3 | 107.8 | 108.5 | 101.3 | 106.6
Cc1cc(NC(=O)Cn2cc(C(F)(F)F)cc(Cl)c2=O)no1 | 62.0 | 224.3*[may fluoresce violet] | 19.6 | 92.0 | u | 101.7
CC(C)(C)SCCNC(=O)CN(c1ccccc1)S(=O)(=O)c1ccc(F)cc1 | 103.0 | 102.2 | 103.5 | 102.2 | 104.7 | 5.2*
CNC(=O)c1[nH]cnc1C(=O)Nc1ccccn1 | 155.4 | 621.6*[may fluoresce green] | 154.5*[may fluoresce green] | 430.4*[may fluoresce green] | 434.6*[may fluoresce green] | 126.0
COCCCNc1nc2nonc2nc1N(C)CC1CCCN1C (configuration not stated) | 98.2 | 102.5 | 104.0 | 100.3 | 98.4 | 101.4
O=C(O)COc1ccc(Cl)cc1C1CCCCC1 | x | x | x | x | x | 91.9
COc1ccc(NC(=O)Cn2nnc(-c3ccccc3NC(=O)c3ccco3)n2)cc1 | 94.9 | 98.8 | 103.5 | 92.1 | 102.7 | 99.1
O=C(Nc1cccc([N+](=O)[O-])c1)c1ccc(CSc2ccccc2)cc1 | 103.4 | 101.0 | 103.3 | 93.4 | 95.2 | 80.3*
COc1ccc(CNC(=O)C2CCCN2S(=O)(=O)c2ccc(C)cc2)cc1 (configuration not stated) | 97.3 | 92.8 | 97.0 | 102.9 | 89.0 | x
CCOC(=O)N1CCc2c(sc(NC(C)=O)c2C(N)=O)C1 | 100.6 | 103.9 | 100.5 | 108.7 | 98.2 | 93.3
C#CCN(C[C@H]1[C@H](OC(=O)NCc2ccccc2)[C@H](OC(=O)NCc2ccccc2)C[C@H]2C(=O)N(c3ccccc3)C(=O)[C@@H]12)S(=O)(=O)c1ccc(C)cc1 | x | x | x | x | x | 89.4*
Cc1nc(SC(C)C(=O)Nc2c(C)n(C)n(-c3ccccc3)c2=O)nc(C)c1C (configuration not stated) | 92.9 | 96.7 | 93.0 | 90.9 | 85.8 | 99.1
CCOc1ccccc1NC(=O)c1nc[nH]c1C(=O)Nc1ccccc1OCC | 103.0 | 100.6 | 96.2 | 100.1 | 95.4 | 104.1
Cc1c(C(=O)NCc2ccc3c(c2)OCO3)sc2nc(-c3ccccc3)cn12 | 103.0 | 103.3 | 102.5 | 105.0 | 105.3 | 57.5*
CN1CCN(S(=O)(=O)c2ccc(NC(=O)C3CCCCC3)cc2)CC1 | 96.5 | 102.1 | 98.8 | 99.5 | 100.6 | 89.3
COc1cc(C(=O)Nc2cccc(-c3nc4cc(C)ccc4o3)c2C)cc(OC)c1OC | 98.0 | 99.0 | 102.2 | 101.7 | 105.1 | 79.9*
COc1c(O)c(=O)n2c3ccccc3c3ccnc1c32 | 24.0*[may fluoresce violet] | 211.3*[may fluoresce violet] | 17.5 | 97.5 | u | 98.3
Cc1ccccc1-n1ccnc1SCC(=O)Nc1cccc(S(=O)(=O)NC2=NCCC2)c1 | 101.4 | 112.9 | 109.2 | 111.2 | 102.9 | 104.5
SMILES | RPL19A-GFP yeast | MEP2-GFP yeast | AGP1-GFP MLPCN | LAP4 TOR yeast | CIT2-GFP yeast | Pemphigus Ab inh
CCCN(CCC)CCNC(=O)C1CC(=O)N(c2ccc(OC)cc2)C1c1ccc(OC)cc1 (configuration not stated) | 97.6 | 103.8 | 110.1 | 107.5 | 103.0 | x
Cc1onc(-c2c(F)cccc2Cl)c1C(=O)NC(C)c1ccccc1 (configuration not stated) | 96.9 | 194.7*[may fluoresce violet] | 26.5 | 91.5 | u | 117.7
CCOC(=O)C1CCCCN1Cc1cn(C)nc1-c1ccccc1F (configuration not stated) | 93.8 | 92.5 | 98.4 | 102.2 | 95.6 | 88.3
Cc1nc2nc(C)n(CCN3CCOCC3)c(=O)c2c(-c2cccc([N+](=O)[O-])c2)c1C(=O)CCCCCCCCCCN1CCC(c2ccccc2)(c2ccccc2)CC1 | x | x | x | x | x | 93.2
CN(c1ccc(OCC(=O)OCC(=O)c2c(N)n(C)c(=O)n(C)c2=O)cc1)S(=O)(=O)c1ccc2ccccc2c1 | 105.1 | 112.1 | 106.0 | 95.2 | 98.6 | 97.5*
Cc1ccc(OCCN2CCN(C(=O)CCC(=O)Nc3nnc(CC(C)C)s3)CC2)cc1 | 42.9*[may fluoresce violet] | 354.5*[may fluoresce violet] | u | 76.7 | u | x
O=C(COc1ncnc2ccccc12)N1CCOCC1 | 101.6 | 104.4 | 103.5 | 102.5 | 103.4 | 108.1
CCC(c1nnnn1CCOC)N1CCN(Cc2ccccc2OC)CC1 (configuration not stated) | x | 260.1*[may fluoresce violet] | u | 84.3 | u | 100.9
COc1ccc(N(CC(=O)NCc2ccc(Cl)cc2)S(=O)(=O)c2ccccc2[N+](=O)[O-])c(OC)c1 | 99.4 | 104.6 | 103.9 | 96.7 | x | 92.6
Cc1oc(S(=O)(=O)N2CCCCC2)cc1NC(=O)Nc1ccc(F)cc1 | 98.5 | 104.4 | 111.2 | 109.0 | 101.1 | 91.2*
COc1ccccc1NC(=O)c1nc[nH]c1C(=O)Nc1ccccc1OC | 42.3*[may fluoresce violet] | 557.5*[may fluoresce violet] | x | 117.6 | u | 95.1
O=C(Cc1ccccc1)Nc1ccc(NC(=O)c2cccs2)cc1Cl | 104.7 | 103.5 | 93.7 | 88.8 | 99.1 | 71.9*
Cc1ccccc1NC(=S)NCc1ccc2c(c1)cc(C)n2C | 102.8 | 96.1 | 93.5 | 117.0 | 98.4 | 66.0*
O=C(N/N=C/c1ccccc1[N+](=O)[O-])c1ccc2c(c1)OCCO2 | 46.1*[may fluoresce violet] | 430.0*[may fluoresce violet] | 33.1 | 98.6 | u | 94.1
COc1ccc(C2CC(c3ccccc3)=NN2S(=O)(=O)c2ccccc2)cc1 (configuration not stated) | 107.6 | 235.1* | 96.8 | 191.4* | 130.5 | 149.6
C/C(=N/OC(=O)c1ccc(F)cc1)c1ccc(C)cc1 | 53.0 | 327.4*[may fluoresce violet] | 28.9 | 100.5 | u | 91.7
CCC1(C)SC(N)=NN1C(C)=O (configuration not stated) | 105.1 | 100.8 | 99.6 | 97.4 | 96.3 | 108.2
O=C(CC1C(=O)NCCN1C(=O)Nc1ccccc1)Nc1cc(Cl)ccc1Cl (configuration not stated) | 96.7 | 90.2 | 105.9 | 93.0 | 96.9 | 101.9
O=C(O)c1ccccc1NS(=O)(=O)c1cccc(C(F)(F)F)c1 | 101.9 | 100.4 | 106.4 | 97.7 | 100.6 | 100.3
